Results reported in PubChem BioAssay (NCI).
This is part of a sample that, as a whole, favours compounds with a hit. Of some 79,000 tested, about 15% had one in any assay. A number with no mark means an inactive call. Active and inactive are the calls of the source. Rule as the data show it: active = growth inhibition above about 70%; inactive = the rest.

Tests used:
[1] = NCI Yeast Anticancer Drug Screen. Data for the rad50 strain (AID 155);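 also: 0% = growth of vehicle-only cultures of the same strain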; conditions: S. cerevisiae rad50 strain growth inhibition, hits give high values
Summary of the method: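 Readout: growth inhibition relative to vehicle-treated cultures. Compound exposure was carried out in a genetically defined yeast strain deficient in DNA damage repair.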

[2] = NCI Yeast Anticancer Drug Screen. Data for the mec2-1 strain (AID 157); conditions: S. cerevisiae mec2-1 strain, hits give high values
Summary of the method: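 Yeast mec2-1 mutant treated with compound. Readout: growth inhibition vs vehicle controls.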

[3] = NCI Yeast Anticancer Drug Screen. Data for the sgs1 mgt1 strain (AID 161);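 also: 0% = growth of cultures given vehicle only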; conditions: S. cerevisiae sgs1 mgt1 strain, hits give high values
Summary of the method: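 Genetically altered yeast, compound exposure, growth inhibition relative to vehicle.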

[4] = NCI Yeast Anticancer Drug Screen. Data for the cln2 rad14 strain (AID 165);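 also: 0% = growth equal to vehicle treated cultures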; conditions: S. cerevisiae cln2 rad14 strain, hits give high values
Summary of the method: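 cln2 rad14 yeast strain; compound exposure; growth inhibition read vs vehicle controls.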

[5] = NCI Yeast Anticancer Drug Screen. Data for the bub3 strain (AID 167); conditions: S. cerevisiae bub3 mutant strain, hits give high values
Summary of the method: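 Readout: yeast growth inhibition, expressed relative to vehicle-only wells. The test organism is a mutant strain from a panel with lesions in DNA repair or checkpoint genes.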

[6] = NCI Yeast Anticancer Drug Screen. Data for the mlh1 rad18 strain (AID 175); conditions: S. cerevisiae mlh1 rad18 strain growth inhibition, hits give high values
Summary of the method: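 Yeast w/ defined DNA-repair lesions; compound exposure; growth vs vehicle controls → % inhibition.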

[7] = at 5.0 µM (retest, dose inferred, filed as 0.5)
[8] = at 50.0 µM (retest, dose inferred, filed as 5.0)

SMILES	growth inhibition [1, 7]	growth inhibition [1, 8]	growth inhibition ([1]; at 50.0 µM)	growth inhibition [2, 7]	growth inhibition [2, 8]	growth inhibition ([2]; at 50.0 µM)	growth inhibition [3, 7]	growth inhibition [3, 8]	growth inhibition ([3]; at 50.0 µM)	growth inhibition [4, 7]	growth inhibition [4, 8]	growth inhibition ([4]; at 50.0 µM)	growth inhibition [5, 7]	growth inhibition [5, 8]	growth inhibition ([5]; at 50.0 µM)	growth inhibition [6, 7]	growth inhibition [6, 8]	growth inhibition ([6]; at 50.0 µM)
CS(=N)(=O)CCC(N)C(=O)O (configuration not stated)	-162%	-152%	11.4%	-50%	-48%	9.8%	-65%	-45%	-3.9%	-69%	-61%	18.7%	-73%	-78%	2.1%	-153%	-114%	14.6%
CCN1CCC(O)(c2ccc(Cl)cc2)C(C(=O)c2ccc(Cl)cc2)C1 (configuration not stated)	-8%	65%	99% (active)	6%	74% (active)	97.8% (active)	3%	67%	98.8% (active)	-7%	93% (active)	97.2% (active)	18%	80% (active)	98.5% (active)	3%	77% (active)	98.5% (active)
O=C1C=C(N2CC2)C(=O)C(N2CC2)=C1N1CC1	97% (active)	98% (active)	99.2% (active)	98% (active)	99% (active)	99.2% (active)	97% (active)	98% (active)	98.8% (active)	99% (active)	98% (active)	99% (active)	97% (active)	97% (active)	99.2% (active)	98% (active)	98% (active)	99% (active)
CC(=O)Nc1c2sscc-2n(C)c1=O	98% (active)	99% (active)	93.2% (active)	99% (active)	100% (active)	94.9% (active)	99% (active)	99% (active)	94.6% (active)	98% (active)	99% (active)	93.2% (active)	97% (active)	99% (active)	94% (active)	99% (active)	99% (active)	92.7% (active)
NC(=O)/C=C/c1ccc([As]=O)cc1 (configuration not stated)	1%	25%	97.8% (active)	1%	22%	98.7% (active)	0%	34%	99.3% (active)	9%	3%	96.5% (active)	4%	37%	98.7% (active)	5%	39%	99% (active)
O=C(N/N=C/c1cc(Br)cc(Br)c1[O-])c1ccccc1O.O=C(N/N=C/c1cc(Br)cc(Br)c1[O-])c1ccccc1O.[Ni+2]	97% (active)	98% (active)	18.4%	98% (active)	98% (active)	87% (active)	98% (active)	99% (active)	61.2%	93% (active)	98% (active)	31.6%	96% (active)	97% (active)	85.5% (active)	96% (active)	98% (active)	55.6%
[Pt].c1ccc([PH+](c2ccccc2)c2ccccc2)cc1.c1ccc([PH+](c2ccccc2)c2ccccc2)cc1.c1ccc([PH+](c2ccccc2)c2ccccc2)cc1.c1ccc([PH+](c2ccccc2)c2ccccc2)cc1	31%	62%	68.5%	27%	61%	42.7%	40%	82% (active)	62.3%	49%	55%	64%	42%	54%	62.5%	27%	86% (active)	41.5%
O=[N+]([O-])c1c[c]([Hg][Cl])c(O)[c]([Hg][Cl])c1	44%	99% (active)	88.7% (active)	52%	99% (active)	92.4% (active)	100% (active)	78% (active)	92.4% (active)	94% (active)	97% (active)	91% (active)	99% (active)	91% (active)	90.1% (active)	41%	99% (active)	89.2% (active)
NC[CH2][Sn]([c]1ccccc1)([CH]1CCCCC1)[CH]1CCCCC1	99% (active)	98% (active)	99% (active)	100% (active)	99% (active)	98.7% (active)	100% (active)	99% (active)	93.3% (active)	98% (active)	98% (active)	97.5% (active)	98% (active)	98% (active)	98.5% (active)	100% (active)	98% (active)	98.9% (active)
